MCF10A rereplic: induces DNA re-replication in MCF 10a normal breast cells. Potency, µM (highest dose often 46.1 µM), for inactives: top-dose activity, positive = re-replication, actives largely listed as activators. MCF 10A DNA re-replication, Hoechst nuclear intensity, 48 h. 350,000 compounds, 2.9% hits; also: potency is read from the fitted curve at half-maximal effect; % of control where 0% means no effect; nearly all actives have a fitted effect of over 50% in size
TDP1 cell noCPT: qHTS for Inhibitors of human tyrosyl-DNA phosphodiesterase 1 (TDP1): qHTS in cells in absence of CPT; DT40 Tdp1-/- hTDP1 cells, no CPT, ATP luminescence, 48 h; Potency, µM (series often up to 46.2 µM), for the others: at the top dose activity change, negative = growth inhibition, usual class: inhibitors; AID 686978, 2013; 420,000 compounds, 15% hits; also: potency is read from the fitted curve at half-maximal effect; % is scaled to controls: 0 for no effect and ±100 for the full control effect; nearly all actives have a fitted effect of over 55% in size
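Readout: luminescence from CellTiter-Glo after 30 min in the dark at RT. Cells: DT40 Tdp1-/- with stable hTDP1, 400/well. Exposure: compounds alone, ≥48 hr, 37 °C.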
IL-1B inflam inh: inhibitors of inflammasome signaling (IL-1 beta secretion); THP-1 LPS/ATP IL-1B secretion, AlphaLISA, 16 h; stronger effect = lower value; activity change, % at 57.5 µM; 360,000 compounds, 4.7% hits; in the data active = activity change below about -50%; inconclusive = mostly about -30% to -49%; also: % is scaled to controls: 0 for no effect and ±100 for the full control effect
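Secreted IL-1B measured by AlphaLISA bead assay after 16 h compound exposure of THP-1 cells; compounds (final up to 57.5 uM) added 1 h before LPS (250 ng/mL) and ATP (1.25 mM) stimulation; lower signal means less secretion.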
Chronic BCR inh: blocks chronic active B-cell receptor signaling. ABC-DLBCL IkBa-CBG/CBR reporter, luminescence ratio, 4 h. Potency, µM (series often up to 46.1 µM), for inactives: at the top dose activity change, negative = inhibition, most hits filed as inhibitors. 340,000 compounds, 0.05% hits. AID 493014; active = well fitted inhibition curve with a large enough effect in the signal ratio, with a control signal flat, not every such curve was filed as active; inconclusive = small, poorly fitted or top-dose-only effect, or effect the other way, or a change in a side signal; the % refers to the signal ratio;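 also: potency is read from the fitted curve at half-maximal effect; plate controls were basal doxycycline-induced cells for no effect and cells given 10 µM MG132 for full effect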
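Concentration-response series (up to 46 uM) were applied to TMD8 dual-reporter cells for 4 h at 37C with doxycycline. Green/red ratio, after filter-overlap correction, defined %Activity; red signal alone was normalised to basal cells and zero luminescence.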
TDP1 cell CPT: growth inhibition of DT40 Tdp1-/-;hTDP1 cells with camptothecin (screen for TDP1 inhibitors). chicken DT40 Tdp1-/-;hTDP1 cells + 20 nM CPT, ATP luminescence, 48 h. Potency, µM (doses to about 46.2 µM), without a hit: at the top dose activity change, negative = growth inhibition, most hits filed as inhibitors. 420,000 compounds, 12% hits. AID 686979; also: potency is read from the fitted curve at half-maximal effect; % is scaled to controls: 0 for no effect and ±100 for the full control effect; nearly all actives have a fitted effect of over 55% in size
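Chicken DT40 Tdp1-/- cells stably complemented with human TDP1 were seeded at 400 cells/well in medium containing 20 nM camptothecin, exposed to pin-transferred compounds, and grown at 37 °C for at least 48 hr. Viability was read as ATP luminescence.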
SW480 rerep: inducers of DNA re-replication in SW480 colon cancer cells; AID 624297; Potency, µM (top dose mostly 46.1 µM), without a hit: at the highest dose re-replication activation, hits mostly activators; 340,000 compounds, 1.8% hits; SW480 DNA re-replication, Hoechst DNA content imaging, 48 h; also: potency is read from the fitted curve at half-maximal effect; % of control where 0% means no effect; nearly all actives have a fitted effect of over 55% in size
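Readout is total intensity of Hoechst-stained nuclei, excited at 405 nm and collected at 500-530 nm. Compound treatment lasted 48 hr at 37 C in 5% CO2 before staining.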
* = called active by the depositor; ? = inconclusive; . = no result given; [ ] = another dose, or the depositor's remark. Sampled rows, rich in hits. Any-hit rate of the full collection: about 19%. Unless noted, calls follow the shape of the dose curve; as a rule, active = well fitted curve in the direction sought with a large enough effect; inconclusive = small, poorly fitted or top-dose-only effect, or another doubt; inactive = no such curve, though single readings can be large; an effect the other way counts as inactive or inconclusive.

SMILES	MCF10A rereplic	TDP1 cell noCPT	IL-1B inflam inh	Chronic BCR inh	TDP1 cell CPT	SW480 rerep
Cc1ccc(Cc2c(-c3ccccc3)nc3ccc(Br)cn23)cc1	.	?	9.0	.	?	.
COc1cccc(-c2sc3ccc(OC)cc3c2-c2ccc(OCCN(C)C)cc2)c1	?	16.4µM*	-62.0*	-13.7%	23.1µM*	-35.8%
COc1cccc(CNC(=O)N2CCN(c3ccccc3C)CC2)c1	4.4%	?	-9.8	-23.2%	?	5.5%
NC(=O)CSc1ncc2c(n1)-c1ccccc1N(Cc1ccc(F)cc1)S2(=O)=O	.	-14.1%	.	.	-23.9%	.
CCOC(=O)c1cc(-c2ccncc2)nc2c1c(C)nn2-c1ccccn1	?	16.4µM*	-12.7	1.0%	?	16.3%
O=[N+]([O-])c1cc(C(F)(F)F)ccc1N1CCN(S(=O)(=O)c2ccc3c(c2)CCCC3)CC1	-1.5%	?	-5.9	-6.5%	?	-10.2%
O=C(COc1ccc2ccccc2c1)Nc1cccc(C(=O)Nc2ccccc2C(=O)O)c1	25.1%	?	0.0	?	-29.6%	.
Cc1cccc2cc(CN(CC3CCCO3)C(=O)c3ccco3)c(=O)[nH]c12 (configuration not stated)	-2.4%	-3.3%	3.3	-1.0%	0.9%	-2.0%
COc1ccc(C(=O)Nc2ccc(NC(=O)c3cccs3)cc2)cc1Cl	-15.6%	18.4µM*	6.1	9.9%	14.6µM*	-30.8%
CC(OC(=O)CCc1nc2ccccc2c(=O)[nH]1)C(=O)NCc1ccc2c(c1)OCO2 (configuration not stated)	1.7%	-8.0%	3.9	-0.1%	-22.4%	-4.5%
CC(C)c1cc(CN2C(C)COCC2C)cc(C(C)C)c1O (configuration not stated)	2.4%	?	-18.2	.	20.6µM*	-3.0%
COc1ccccc1CNC(=O)CC(c1ccc(F)cc1)N1Cc2ccccc2C1=O (configuration not stated)	.	23.1µM*	.	.	?	.
O=C(c1ccccc1Cl)N1CCNCC1	-4.2%	0.0%	6.5	0.2%	3.8%	2.2%
CC(=O)Nc1cc(-c2ccc(C(=O)N3CCOCC3)cc2)cn2c(-c3ccc(S(C)(=O)=O)cc3)cnc12	.	13µM*	-27.7	.	16.4µM*	.
CC1(C(=O)Nc2cccc(Oc3ccccc3)c2)Cc2c(-c3ccc4c(c3)OCO4)ccnc2O1 (configuration not stated)	.	13µM*	80.1	.	?	.
CC(=O)C(=Nc1cccc(Cl)c1)NNc1ccccc1C	?	14.6µM*	22.5	.	?	?
CCOC(=O)C(=O)c1c(C)cc2ccccn12	-2.1%	8.2%	-11.6	?	-14.3%	6.0%
COC(=O)c1ccsc1NC(=O)CN1CCN(c2ncccn2)CC1	5.0%	?	1.5	-4.3%	-26.4%	-3.3%
CCOC(=O)C1CCCN(C(=O)c2sc3nc(-c4ccc(F)cc4)cn3c2C)C1 (configuration not stated)	9.8%	25.9µM*	0.0	?	?	-9.0%
O=C1CCCC2=C1C(c1cccs1)n1nc(SCc3ccccc3F)nc1N2 (configuration not stated)	?	23.1µM*	-4.8	10.2%	11.6µM*	?
Cc1ccc(C)c(OCCC(=O)OCC(=O)Nc2cc(S(=O)(=O)N3CCCCC3)ccc2C)c1	?	-19.6%	-15.1	-3.1%	-31.9%	7.7%
C/C(=N\NC(=O)Cc1ccc(Cl)cc1)c1ccc(F)cc1	0.2%	?	-6.6	4.1%	-13.4%	-0.3%
CCCn1nc2cc(C(=O)NCC34CC5CC(CC(C5)C3)C4)ccc2c1OCC	-7.5%	18.4µM*	-20.4	?	20.6µM*	-0.8%
O=C(NCc1ccccc1)C(c1ccccc1F)n1c(=O)c(-c2ccccc2)nc2ccccc21 (configuration not stated)	.	?	-14.8	.	16.4µM*	.
CC1CCN(c2ccc(NC(=O)c3ccc([N+](=O)[O-])o3)cc2)CC1	3.26µM*	3.26µM*	-109.0*	-17.1%	4.61µM*	9.2µM*
SMILES	MCF10A rereplic	TDP1 cell noCPT	IL-1B inflam inh	Chronic BCR inh	TDP1 cell CPT	SW480 rerep
Cc1ccc(Cl)cc1N1CCN(C(=O)CCCn2c(=O)c3cccn3c3cccnc32)CC1	16.4µM*	29.1µM*	-9.4	?	?	?
COc1cc(OC)c(C(=O)Nc2cccc3ccccc23)cc1OC	-0.4%	?	-5.4	?	?	-5.1%
CCCOc1ccc(/C=N/Nc2ccccc2[N+](=O)[O-])c(O)c1	15.7%	11.6µM*	-7.5	2.3%	10.3µM*	-82.5%
CCOC(=O)c1c(C)[nH]c(CCC(=O)NCc2ccc(OC)c(OC)c2)c1C	.	-9.8%	.	.	-8.9%	.
Cc1cc(N)n2nc(-c3ccccc3)cc2n1	?	?	-71.8*	?	-38.1%	0.2%
CCOC(=O)C(C)Oc1cccc2c(=O)n(CC(=O)NCc3ccccc3)ccc12 (configuration not stated)	0.581µM*	0.92µM*	-98.2*	?	0.581µM*	1.3µM*
OC(c1cccc(Cl)c1)c1nc(-c2ccc3c(c2)OCO3)cs1 (configuration not stated)	.	?	7.0	.	?	.
COc1ccccc1CNC(=O)CN(c1ccccc1OC)S(C)(=O)=O	.	-28.0%	.	-27.0%	-25.3%	.
O=S(=O)(c1ccc(Cl)cc1)N1CCCc2ccccc21	?	-25.2%	21.8	0.9%	-21.3%	0.9%
Cc1ccc(S(=O)(=O)N2CCN(C(=O)C3CSC4(C)CCC(=O)N34)CC2)cc1C (configuration not stated)	7.3%	?	-2.9	11.3%	-19.2%	-5.1%
Cc1ccc(C)c(N2C(=O)C3C4C=CC(CC4)C3C2=O)c1 (configuration not stated)	5.0%	7.0%	2.2	3.2%	9.6%	-16.1%

From PubChem
